Measurements as given in PubChem BioAssay (NCI).
Where “and” joins values, the source holds several entries; their conditions need not be identical. Identical values can stand only once. This is part of a sample that, as a whole, favours compounds with a hit. Of some 79,000 tested, about 15% had one in any assay. Calls of active or inactive are those of the source. No stated cut-off is given here; in the data, active means growth inhibition above about 70%; inactive means the rest.

Key:
[1] = NCI Yeast Anticancer Drug Screen. Data for the rad50 strain (AID 155);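 further: 0% = growth of vehicle-only cultures of the same strain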; details: S. cerevisiae rad50 strain growth inhibition, hits give high values
Outline: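 Readout: growth inhibition relative to vehicle-treated cultures. Compound exposure was carried out in a genetically defined yeast strain deficient in DNA damage repair.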

[2] = NCI Yeast Anticancer Drug Screen. Data for the mec2-1 strain (AID 157); details: S. cerevisiae mec2-1 strain, hits give high values
Outline: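 Each compound was tested on mec2-1 yeast, a strain altered in DNA damage repair or cell cycle control. Growth inhibition is reported relative to vehicle.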

[3] = NCI Yeast Anticancer Drug Screen. Data for the sgs1 mgt1 strain (AID 161);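 further: 0% = growth of cultures given vehicle only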; details: S. cerevisiae sgs1 mgt1 strain, hits give high values
Outline: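 Test agents were incubated with a DNA-repair-mutant yeast strain. Growth was then read and compared against vehicle-treated controls.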

[4] = NCI Yeast Anticancer Drug Screen. Data for the cln2 rad14 strain (AID 165);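 further: 0% = growth equal to vehicle treated cultures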; details: S. cerevisiae cln2 rad14 strain, hits give high values
Outline: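 Test compounds were added to cln2 rad14 yeast cultures; inhibition of growth was then determined by comparison with vehicle treatment.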

[5] = NCI Yeast Anticancer Drug Screen. Data for the bub3 strain (AID 167); details: S. cerevisiae bub3 mutant strain, hits give high values
Outline: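 Readout: yeast growth inhibition, expressed relative to vehicle-only wells. The test organism is a mutant strain from a panel with lesions in DNA repair or checkpoint genes.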

[6] = NCI Yeast Anticancer Drug Screen. Data for the mlh1 rad18 strain (AID 175); details: S. cerevisiae mlh1 rad18 strain growth inhibition, hits give high values
Outline: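 Inhibition values reflect reduced growth of mutant yeast versus vehicle-treated controls following compound exposure; the mutations affect DNA damage repair.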

[7] = at 5.0 µM (retest, dose inferred, filed as 0.5)
[8] = at 50.0 µM (retest, dose inferred, filed as 5.0)

Measured: growth inhibition

S=c1nc[nH]c2ccccc12
inactive: [1]; at 50.0 µM -2.5% and -12.8% | [2]; at 50.0 µM -4.8% and -16.8% | [3]; at 50.0 µM -11% and 12.9% | [4]; at 50.0 µM -98.9% and -0.05% | [5]; at 50.0 µM -2.75% and -2.25% | [6]; at 50.0 µM 5% and 5.65%

Cc1ccccc1N=NC(C#N)C#N
active: [1]; [7] 82% | [1]; [8] 99% | [2]; [8] 100% | [3]; [7] 85% | [3]; [8] 100% | [4]; [8] 99% | [5]; [8] 100% | [6]; [7] 78% | [6]; [8] 99%
inactive: [2]; [7] 40% | [4]; [7] 39% | [5]; [7] 68%

COC(=O)/C=C\C(=O)O
inactive: [1]; at 50.0 µM -4.95% and 5.05% | [2]; at 50.0 µM -4.85% and -16.4% | [3]; at 50.0 µM -1.75% and -2.6% | [4]; at 50.0 µM -15.7% and -17.2% | [5]; at 50.0 µM 3.35% and -23.7% | [6]; at 50.0 µM 14.2% and 8.65%

CC(=O)O[C@H]1C(=O)[C@@]2(C)C(C(OC(=O)c3ccccc3)[C@]3(O)CC(OC(=O)[C@H](OC(=O)CCC(=O)O)C(NC(=O)c4ccccc4)c4ccccc4)C(C)=C1C3(C)C)C1(OC(C)=O)COC1C[C@@H]2O (stereo partly drawn)
inactive: [1]; at 50.0 µM 12.9% and 26.6% | [2]; at 50.0 µM 10.1% and 18.2% | [3]; at 50.0 µM -19.2% and -19.7% | [4]; at 50.0 µM -15.8% and -13.2% | [5]; at 50.0 µM -6.95% and -15.3%

CCCCCCCc1ccc(OC2OC(COC(C)=O)C(OC(C)=O)C(OC(C)=O)C2OC(C)=O)cc1 (stereo not drawn)
inactive: [1]; at 50.0 µM -7% and -26.1% | [2]; at 50.0 µM -12.1% and 13.8% | [3]; at 50.0 µM -30.4% and 1.4% | [4]; at 50.0 µM -7.45% and 37.9% | [5]; at 50.0 µM 5.55% and 9.7% | [6]; at 50.0 µM -6% and 10.6%

CC(=O)Nc1nc(-c2ccccc2)cs1
inactive: [1]; [7] 1% | [1]; [8] 23% | [2]; [7] -4% | [2]; [8] 4% | [3]; [7] -2% | [3]; [8] 23% | [4]; [7] 7% | [4]; [8] -5% | [5]; [7] -1% | [5]; [8] 6% | [6]; [7] -11% | [6]; [8] 2%

COc1ccc(C(N)=O)cc1
inactive: [1]; [7] 14% | [1]; [8] 2% | [2]; [7] -3% | [2]; [8] 0% | [3]; [7] -5% | [3]; [8] 3% | [4]; [7] -3% | [4]; [8] -11% | [5]; [7] -6% | [5]; [8] -5% | [6]; [7] 16% | [6]; [8] 24%

Nc1cccc2c1-c1ccccc1C2=O
inactive: [1]; [7] 15% | [2]; [7] 1% | [2]; [8] 18% | [3]; [7] 4% | [3]; [8] 47% | [4]; [7] -1% | [4]; [8] -7% | [5]; [7] 1% | [5]; [8] 15% | [6]; [7] -35% | [6]; [8] 29%
active: [1]; [8] 89%

Oc1ccc(Cc2cccc(Cl)c2)c(O)c1
inactive: [1]; [7] -1% | [2]; [7] -7% | [3]; [7] -4% | [4]; [7] 4% | [5]; [7] 0% | [6]; [7] -3%
active: [1]; [8] 92% | [2]; [8] 96% | [3]; [8] 97% | [4]; [8] 98% | [5]; [8] 92% | [6]; [8] 90%

CCOc1ccc(C=O)cc1OC
inactive: [1]; at 50.0 µM -29.6% and -0.5% | [2]; at 50.0 µM -53.1% and -10.4% | [3]; at 50.0 µM -52.6% and 0.25% | [4]; at 50.0 µM -6.4% and 4.25% | [5]; at 50.0 µM -26.9% and -0.4% | [6]; at 50.0 µM -11.4% and 0.1%

COc1ccc(N=CC2CCCCC2=O)c([N+](=O)[O-])c1 (stereo not drawn)
active: [5]; [8] 86%
inactive: [1]; [7] 25% | [1]; [8] 69% | [2]; [7] 29% | [2]; [8] 42% | [3]; [7] -1% | [3]; [8] 12% | [4]; [7] 31% | [4]; [8] 56% | [5]; [7] 13% | [6]; [7] 53% | [6]; [8] 61%

Oc1ccc(Cc2ccc(Cl)cc2)c(O)c1
active: [1]; [8] 98% | [2]; [8] 99% | [4]; [8] 98% | [5]; [8] 99% | [6]; [8] 98%
inactive: [1]; [7] 3% | [2]; [7] -5% | [4]; [7] 0% | [5]; [7] -2% | [6]; [7] -33%

O=C(Oc1ccc(Cl)cc1Cl)Oc1ccc(Cl)cc1Cl
inactive: [1]; at 50.0 µM -16.8% and -3.1% | [2]; at 50.0 µM 11.6% and 10% | [3]; at 50.0 µM -0.9% and -13.1% | [4]; at 50.0 µM -13.1% and -15.7% | [5]; at 50.0 µM 14.2% and 14.9% | [6]; at 50.0 µM -14.5% and 20.6%

CC(C)CNC(=O)C(C)O (stereo not drawn)
inactive: [1]; [7] 13% | [2]; [7] 2% | [2]; [8] 18% | [3]; [7] 4% | [3]; [8] 40% | [4]; [7] 2% | [4]; [8] 14% | [5]; [7] 0% | [5]; [8] 7% | [6]; [7] 12% | [6]; [8] 40%
active: [1]; [8] 88%

O=C1CCCCC1C(O)c1ccc([N+](=O)[O-])cc1 (stereo not drawn)
inactive: [1]; at 50.0 µM 0.05% and -2.7% | [2]; at 50.0 µM 16.1% and -5.9% | [3]; at 50.0 µM 10.7% and -2.35% | [4]; at 50.0 µM -2.35% and -15.2% | [5]; at 50.0 µM 5.3% and -5.1% | [6]; at 50.0 µM 16.1% and -6.85%

Nc1ccc2nc[nH]c2c1
inactive: [1]; at 50.0 µM -15.3% and 18.9% | [2]; at 50.0 µM -7.6% and -4.65% | [3]; at 50.0 µM -7.55% and -18.6% | [4]; at 50.0 µM 14.7% and 16.6% | [5]; at 50.0 µM 2.25% and -1% | [6]; at 50.0 µM -0.9% and 14.3%

O=C1CC(=P(c2ccccc2)(c2ccccc2)c2ccccc2)C(=O)O1
inactive: [1]; at 50.0 µM 24.1% and -0.65% | [2]; at 50.0 µM 24.5% and -1% | [3]; at 50.0 µM 13.2% and 0% | [4]; at 50.0 µM 14.7% and 9.8% | [5]; at 50.0 µM 10.8% and -4.15% | [6]; at 50.0 µM 12.2% and 5.5%

COc1ccc(-c2[nH]c(=O)n(C3OC(CO)C(O)C(O)C3O)c(=O)c2C#N)cc1 (stereo not drawn)
inactive: [1]; at 50.0 µM 7.65% and 19.9% | [2]; at 50.0 µM 5.4% and 6.1% | [3]; at 50.0 µM -8.55% and 1.1% | [4]; at 50.0 µM 36.9% and 13.5% | [5]; at 50.0 µM 6.95% and 7.6% | [6]; at 50.0 µM -78.4% and -59%
